# Data as given in the supplement of paper PMC6518042.
# System: Pectobacterium parmentieri SCC3193
# Assay: DuctApe activity index (growth/respiration on compound as sole nutrient source, blank-subtracted) (activity index (0-3)); higher = stronger utilization of the compound, active = 3 or more
# Conditions: nutrient role (plate category): carbon
# Experimental: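 Biolog Phenotype Microarray plates PM1, PM2A (carbon), PM3 (nitrogen) and PM4 (phosphorus/sulfur) inoculated with P. parmentieri SCC3193 in M9-C minimal salts medium with Biolog dye A, and read in the OmniLog for 46 h. Each well was tested in triplicate and the experiment was run twice. DuctApe computed a blank-subtracted activity index (AV, 0-3) from the mean curves; growth is positive at AV >= 3 and negative at AV <= 2.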
row,SMILES,DuctApe activity index
1,OC[C@@H](O)C(O)[C@H](O)CO [D-Arabitol],0 (inactive)
2,O=C(O)[C@@H]1CCCN1 [L-Proline],0 (inactive)
3,C[C@@H](O)[C@H](N)C(=O)O [L-Threonine],0 (inactive)
4,O=C(O)c1ccccc1O [2-Hydroxybenzoic acid],0 (inactive)
5,OC[C@H]1OC(O)[C@H](O)[C@@H](O)[C@@H]1O (stereo partly drawn) [a-D-Glucose],3 (active)
6,NC(=O)C[C@H](N)C(=O)O [L-Asparagine],3 (active)
7,CCC(C)N (stereo not given) [sec-Butylamine],0 (inactive)
8,O=C(O)c1ccc(O)cc1 [4-Hydroxybenzoic acid],0 (inactive)
9,N=C(N)NCCC[C@H](N)C(=O)O [L-Arginine],0 (inactive)
10,CO[C@H]1O[C@H](CO)[C@@H](O)[C@H](O)[C@H]1O [a-Methyl-D-Glucoside],0 (inactive)
11,C[C@@H](O)[C@H](O)[C@H](O)[C@@H](O)C=O [D-Fucose],0 (inactive)
12,Nc1ncnc2c1ncn2[C@@H]1O[C@H](CO)[C@@H](O)[C@H]1O [Adenosine],1 (inactive)
13,O[C@@H]1[C@@H](O)[C@@H](O)CO[C@H]1O [L-Arabinose],3 (active)
14,O=c1[nH]cnc2c1ncn2[C@@H]1O[C@H](CO)[C@@H](O)[C@H]1O [Inosine],1 (inactive)
15,Cc1cn([C@H]2C[C@H](O)[C@@H](CO)O2)c(=O)[nH]c1=O [Thymidine],1 (inactive)
16,OCC(O)C(O)C(O)CO (stereo not given) [Adonitol],1 (inactive)
17,O=C(CO)[C@@H](O[C@H]1O[C@H](CO)[C@@H](O)[C@H](O)[C@H]1O)[C@H](O)[C@H](O)CO [Turanose],0 (inactive)
18,OC[C@H]1O[C@@H](O[C@H]2[C@H](O)[C@@H](O)[C@H](O[C@H]3[C@H](O)[C@H](O)[C@H](O[C@@H]4[C@H](O)[C@H](O)[C@H](O)O[C@@H]4CO)O[C@@H]3CO)O[C@@H]2CO)[C@@H](O)[C@@H](O)[C@@H]1O [Mannan],0 (inactive)
19,OC[C@H]1O[C@H](O[C@H]2[C@H](O)[C@@H](O)[C@H](O)O[C@@H]2CO)[C@H](O)[C@@H](O)[C@@H]1O [Maltose],1 (inactive)

# Same assay, conditions: nutrient role (plate category): nitrogen
row,SMILES,DuctApe activity index
1,O=C(O)[C@@H]1CCCN1 [L-Proline],0 (inactive)
2,C[C@@H](O)[C@H](N)C(=O)O [L-Threonine],0 (inactive)
3,NC(=O)C[C@H](N)C(=O)O [L-Asparagine],2 (inactive)
4,N=C(N)NCCC[C@H](N)C(=O)O [L-Arginine],0 (inactive)
5,Nc1ncnc2c1ncn2[C@@H]1O[C@H](CO)[C@@H](O)[C@H]1O [Adenosine],2 (inactive)
6,O=c1[nH]cnc2c1ncn2[C@@H]1O[C@H](CO)[C@@H](O)[C@H]1O [Inosine],0 (inactive)
7,Cc1cn([C@H]2C[C@H](O)[C@@H](CO)O2)c(=O)[nH]c1=O [Thymidine],0 (inactive)
8,O=C1NC(=O)C(=O)N1 [Parabanic acid],0 (inactive)
9,C[C@H](N)C(=O)N[C@H](C(=O)O)[C@@H](C)O,0 (inactive)
10,N[C@@H](CS)C(=O)O [L-Cysteine],0 (inactive)
11,CSCC[C@H](NC(=O)CN)C(=O)O,0 (inactive)

# Same assay, conditions: nutrient role (plate category): phosphate & sulphur
row,SMILES,DuctApe activity index
1,N[C@@H](CSC[C@H](N)C(=O)O)C(=O)O [Lanthionine],1 (inactive)
2,O=P(O)(O)OC(CO)CO [b-Glycerol Phosphate],2 (inactive)
3,Nc1nc2c(ncn2[C@@H]2O[C@H](CO)[C@@H](O)[C@H]2OP(=O)(O)O)c(=O)[nH]1 [Guanosine 2`-Monophosphate],2 (inactive)
4,"Nc1ncnc2c1ncn2[C@@H]1O[C@@H]2COP(=O)(O)O[C@H]2[C@H]1O [Adenosine 3`,5`-Cyclic Monophosphate]",0 (inactive)
5,NCCS(=O)(=O)O [Taurine],1 (inactive)
6,NCCOP(=O)(O)O [O-Phosphoryl-Ethanolamine],1 (inactive)
7,CS(=O)(=O)CC[C@H](N)C(=O)O [L-Methionine Sulfone],0 (inactive)
8,NCCS [Cysteamine],1 (inactive)
9,N[C@@H](CS)C(=O)O [L-Cysteine],0 (inactive)
10,CSCC[C@H](NC(=O)CN)C(=O)O,1 (inactive)
